The full list was thinned out, with hits kept by preference.
PD-1 reverse act = reversal of PD-1 mediated T-cell inhibition. primary human CD4 T cells, PD-L1 beads, CellTiter-Glo 96 h. activation, % (concentration not given with the values). 29,000 tested, under 10 active; call rule not given here;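 further: 0% = median vehicle wells and 100% = positive control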
U2OS ROS induce = raises reactive oxygen species in U2OS cancer cells | U2OS ROS induction, H2DCF-DA fluorescence | ROS induction (% of piperlongumine), % at 10 µM | 46,000 compounds, 2% hits | AID 624156; in the data active means ROS induction above about 79%, passing the limit was not always enough;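 further: 0% = DMSO vehicle median and 100% = reference compound median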
NOMO-1 viab = STK33 inhibitor candidate reducing NOMO-1 cell viability; inhibition, % (no concentration beside the values); 37,000 compounds, 7.5% hits; AID 2330; NOMO-1 AML viability, CellTiter-Glo luminescence, 72 h; in the data active means inhibition above about 80%
YB-1 expression = YB-1 expression inhibition. U2OS, qRT-PCR YB-1 vs CDIP delta delta Cp, 16 h; active compounds read high; zero = DMSO, each unit about twofold. delta delta Cp (YB-1 minus CDIP) (concentration not given with the values). 30,000 compounds, 0.37% hits;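 active means delta delta Cp rounded down to an integer at or above 3, about 3 SD of DMSO wells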;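 further: higher means less YB-1 transcript or more CDIP transcript relative to DMSO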
MITF inhib = inhibitors of MITF | TRPM1 promoter luciferase, luminescence, 24 h | inhibition, % (concentration not given with the values) | AID 2240 | 37,000 compounds, 0.28% hits; in the data active means inhibition above about 85%;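 further: human melanocyte line stably carrying TRPM1 promoter luciferase reporter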
An asterisk follows results filed as active; ? = inconclusive; / = no result shown.

SMILES | PD-1 reverse act | U2OS ROS induce | NOMO-1 viab | YB-1 expression | MITF inhib
COc1ccccc1NC(=O)Cn1nnc(-c2ccc(C(F)(F)F)cc2)n1 | 0.7 | -6.0 | 0.0 | / | -0.6
Cc1ccc2nsnc2c1NC(=O)COc1ccc([N+](=O)[O-])cc1 | -2.1 | 3.2 | 26.8 | / | 7.8
C[C@@H]1CN([C@H](C)CO)C(=O)Cc2cc(NC(=O)C3CCCCC3)ccc2O[C@H]1CN(C)Cc1ccc(Cl)c(Cl)c1 | -0.9 | 6.6 | ? | -0.288 | 7.1
C[C@H](CO)N1C[C@H](C)[C@H](CN(C)Cc2ccc(C(F)(F)F)cc2)Oc2c(NC(=O)Nc3cccc4ccccc34)cccc2C1=O | -5.3 | 45.0 | 112.1* | -1.02 | 54.8
C[C@H](CO)N1C[C@H](C)[C@H](CN(C)Cc2ccncc2)Oc2ccc(NC(=O)NC3CCCCC3)cc2C1=O | -0.3 | -5.8 | 105.2* | 0.0821 | 7.9
Cc1cccc(NC(=O)c2ccc(OC(C)C(=O)Nc3ccc(Br)cc3)cc2)c1C (configuration not stated) | -0.5 | 4.1 | 114.7* | / | 32.0
O=C(CC1(O)C(=O)N(Cc2cccc3ccccc23)c2ccccc21)c1ccco1 (configuration not stated) | / | / | 110.9* | / | 20.7
COc1ccc(NC(=O)Nc2cccc3c2O[C@@H](CN(C)Cc2ccc4c(c2)OCO4)[C@@H](C)CN([C@H](C)CO)C3=O)cc1 | 0.5 | -16.4 | 89.2* | 1.25 | 0.3
CC1C/C(=C/c2cccn2C)C(=O)/C(=C/c2cccn2C)C1 (configuration not stated) | / | 260.8* | / | / | /
COC(=O)c1ccc(C)c(NC(=O)CN(c2ccc(Cl)c(Cl)c2)S(C)(=O)=O)c1 | -1.8 | 1.6 | 107.6* | / | 21.9
O=C1NCC2(CCN(CCc3ccccc3)CC2)O1 | / | -1.3 | -10.3 | -0.0148 | 12.4
CCCc1nc(NCc2ccccc2)c(C#N)c2c1CCCC2 | / | -4.8 | / | / | /
Cc1ccc(S(=O)(=O)N2CCc3ccccc3C2)cc1 | / | 6.0 | / | / | /
CNC(=S)Nc1cc(Cl)cc(Cl)c1 | 0.3 | 34.4 | 16.3 | -0.17 | 18.3
CC(Oc1ccc(C(=O)Nc2ccc(Cl)cc2)cc1)C(=O)Nc1ccc(Br)cc1 (configuration not stated) | -13.3 | 15.6 | 136.4* | / | 66.1
COc1ccc(S(=O)(=O)Nc2cc(C)cc(C)c2)cc1 | -0.1 | -1.4 | 95.6* | -0.464 | 41.6
Cc1cccc(Cn2c(SCc3ccc(C(=O)NCCN4CCCC4)cc3)nc3ccncc32)c1 | / | 9.2 | / | / | /
C[C@H]1CN([C@@H](C)CO)C(=O)c2cc(N(C)C)ccc2O[C@@H]1CN(C)Cc1ccc(-c2ccccc2)cc1 | -1.0 | 206.0* | 33.2 | 0.202 | 0.5
COc1ccc(C)cc1S(=O)(=O)N(CC(=O)O)c1cc(C)cc(C)c1 | 0.9 | -1.9 | -12.8 | / | -11.0
C[C@H](CO)N1C[C@H](C)[C@H](CN(C)Cc2ccccc2)Oc2ncc(-c3cc4ccccc4o3)cc2C1=O | / | 62.0 | / | 0.153 | /
O=C1c2c(O)ccc(O)c2C(=O)c2c(NCCNCCO)ccc(NCCNCCO)c21 | / | -7.0 | 120.1* | 1.54 | 95.9*
COc1ccc(CN2C(=O)C(O)(CC(=O)c3ccc4ccccc4c3)c3ccccc32)cc1OC (configuration not stated) | / | / | 61.2 | / | 12.2
COC(=O)COc1cc(Cl)c(C2NC(=S)NC(c3ccccc3)=C2C(C)=O)cc1OC (configuration not stated) | / | / | 117.2* | / | 15.8
COc1ccc(NC(=O)N(C)C[C@H]2Oc3c(NC(=O)Nc4ccc(C(F)(F)F)cc4)cccc3C(=O)N([C@H](C)CO)C[C@@H]2C)cc1 | -5.2 | -1.4 | 102.6* | -0.622 | -3.6
COc1cccc(C2CC(=O)NC(SCC(=O)Nc3ccccc3Cl)=C2C#N)c1OC (configuration not stated) | 2.9 | 1.1 | -8.0 | / | -14.9
COc1cc(/C=C/C(=O)OC2CC3CCC2(C)C3(C)C)ccc1O (configuration not stated) | -1.6 | ? | 103.9* | -0.0107 | -85.7
C[C@H]1CC[C@@H]2[C@@H](C(=O)c3c(O)c([C@]4(O)CC[C@@H](O)[C@H]5O[C@H]54)cn(O)c3=O)[C@@H](C)C=C[C@H]2C1 | -11.2 | -5.6 | 120.0* | 1.69 | 66.6
